Test results published in the OligoGym collection.

target: CCDC56; test: pooled miR-30 sensor sort-seq; sequence = guide strand; details: shRNA

Going from TAGCTCATCTAGGAAACGCTCC to TCATCTAGGAAACGCTCCTGGG, the sensor-assay potency score (higher = more potent) falls from -0.33 to -1.24.

Going from TTGCTCGGGTGTCAGCTTCTCC to ATCTAGGAAACGCTCCTGGGAA, the sensor-assay potency score (higher = more potent) falls from -1.07 to -1.12.

Compared with ACCATAAATAGCCAACACCAGG, TAAATAGCCAACACCAGGGCCC is higher in sensor-assay potency score (higher = more potent): -2.43 for the first, 0.333 for the second.

First: TGGGAAATCGAGTAGAAGGTGT
Second: TAGAATCCAGAGGGTCACCAGC
The sensor-assay potency score (higher = more potent) of the first is higher: 0.0738 for the first, -1.25 for the second.

Going from TCGAGTAGAAGGTGTAACCATA to TCGTCTTCTAGCTCATCTAGGA, the sensor-assay potency score (higher = more potent) rises from -1.07 to -0.614.

target: CCDC72; test: as above; details: shRNA

First: TTCCTCGTCCATCTCCTTGGCC
Second: ATCTTCCTCGTCCATCTCCTTG
The sensor-assay potency score (higher = more potent) of the first is higher: -0.547 for the first, -1.81 for the second.

Going from TTAAATGTACAACAGCTCCAAG to TCTGCTTGAAAGCCTTATCTTC, the sensor-assay potency score (higher = more potent) rises from -1.04 to -0.819.

First: TTCAGTGGCTTCTTCTTGCCAC
Second: TCTTCCTCGTCCATCTCCTTGG
The sensor-assay potency score (higher = more potent) of the first is higher: 0.0626 for the first, -0.456 for the second.

Compared with TTATCTTCCTCGTCCATCTCCT, TTGTTTCTGCTTGAAAGCCTTA is lower in sensor-assay potency score (higher = more potent): 0.315 for the first, -0.0976 for the second.

First: TTTGTTTCTGCTTGAAAGCCTT
Second: TTATTCTTAAATGTACAACAGC
The sensor-assay potency score (higher = more potent) of the first is higher: -0.585 for the first, -0.855 for the second.

target: CCDC77; test: as above; details: shRNA

Going from TTTTTCTCTTGTACTAACTTAT to TTTCGTTTGAGTCTCTAGCGCC, the sensor-assay potency score (higher = more potent) rises from -0.944 to -0.231.

Going from TAGCTCTTTGATTTTGTTCTGA to TATGCTGTCCTTCACAAGCTTC, the sensor-assay potency score (higher = more potent) falls from 0.252 to -1.33.

Going from TTTCTTGTCTTCTAGCTCCCTG to TTAATATCTGTCTTAAAGCCTT, the sensor-assay potency score (higher = more potent) falls from -0.0804 to -0.792.

Going from TTCTTGTCTTCTAGCTCCCTGA to TAATATATTCACTTTGAGCATG, the sensor-assay potency score (higher = more potent) rises from -1.06 to -0.91.

Compared with TTTCTTCTTACACTGCACCCTA, TTGCAAAATACCTTCTTCCTAA is lower in sensor-assay potency score (higher = more potent): -0.0389 for the first, -0.254 for the second.

Going from TTATCTTTTTCAAGCATCCATG to TTTGGTGCTCTCATAGAGCAGT, the sensor-assay potency score (higher = more potent) rises from -1.19 to -0.0472.

target: CCL13; test: as above; details: shRNA

Going from TTACTTAACACATAGTACATTT to TATAATTCTGGACCCACTTCTC, the sensor-assay potency score (higher = more potent) rises from -1.04 to -0.771.

Compared with TTTCATATAATTCTGGACCCAC, TGCAAGGAGATCTTCTTACTGC is lower in sensor-assay potency score (higher = more potent): 0.0997 for the first, -0.0125 for the second.

Going from TAACACATAGTACATTTTGAAT to TCTGAAGATGACAGCCTTCTGG, the sensor-assay potency score (higher = more potent) rises from -1.62 to -0.807.

First: TGAAGCAGCAAGTAGATGGGAC
Second: ATCTTCTTACTGCTAAATGTGA
The sensor-assay potency score (higher = more potent) of the first is higher: -0.203 for the first, -1.06 for the second.
